Sampled rows, rich in hits. Any-hit rate of the full collection: about 7.1%.
Marburg entry: qHTS for Inhibitors of binding or entry into cells for Marburg Virus. Marburg virus pseudotype entry/binding inhibition, cell-based. Potency, µM (doses to about 49.2 µM), for inactives: top-dose activity change, negative = inhibition, usual class: inhibitors. hit rate 6.5% among 18,000
Lassa entry: qHTS for Inhibitors of binding or entry into cells for Lassa Virus; Lassa virus pseudotyped entry inhibition, cell-based qHTS; Potency, µM (titrated, usually from 49.2 µM), for the others: at the top dose activity change, negative = inhibition, most hits filed as inhibitors; hit rate 4.1% among 18,000
The depositor's hits bear a star; ? = inconclusive; . = no result shown; ! = a repeat was not active; [ ] = dose if it differs, or a comment. Calls come from the whole dose curve; tested in HEK293 cells. % is set by controls: 0 for no effect and ±100 for the full control effect; potency is the fitted concentration of half-maximal effect.

SMILES	Marburg entry	Lassa entry
O=C1[C@H]2[C@@H]3[C@@H](O)[C@H](O)CC(=NOCc4ccccc4)[C@@H]3CC[C@H]2C(=O)N1Cc1ccc2c(c1)OCO2	-17%[8.59 µM]	8%[8.59 µM]
O=S1(=O)N[C@@H](Cc2ccccc2)COc2cccc(N3CCCCC3)c21	12%	10%
Oc1cc2c(cc1O)[C@@H]1c3ccc(O)c(O)c3OC[C@]1(O)C2	5.6µM*	-20%
O=C(OC[C@H]1O[C@@H](OC(=O)c2cc(O)c(O)c(OC(=O)c3cc(O)c(O)c(O)c3)c2)[C@H](OC(=O)c2cc(O)c(O)c(OC(=O)c3cc(O)c(O)c(O)c3)c2)[C@@H](OC(=O)c2cc(O)c(O)c(OC(=O)c3cc(O)c(O)c(O)c3)c2)[C@@H]1OC(=O)c1cc(O)c(O)c(OC(=O)c2cc(O)c(O)c(O)c2)c1)c1cc(O)c(O)c(OC(=O)c2cc(O)c(O)c(O)c2)c1	0.35µM*	10µM*
CCCCn1c(C)cc2c(c1=O)[C@H]1O[C@](c3ccsc3)(Cc3cc(OC)c(OC)cc31)O2	?	4%[8.59 µM]
CC(C)[C@H]1c2ccc(F)cc2CC[C@@]1(CCN(C)CCCc1nc2ccccc2[nH]1)OC(=O)C1CC1	8.9µM*	?
Nc1ncnc2c1ncn2C1OC(CO)C(O)C1O (centres undefined)	5%	0%
Nc1ncn(C2CC(O)C(CO)O2)c(=O)n1 (centres undefined)	-6%	-12%
CCCCCCN1C[C@@H](n2cc(COC(=O)c3ccccc3)nn2)[C@H](O)C[C@H]1c1ccc(Cl)cc1	?	-20%
Cc1cnc(CNc2ncnc3ccc(-c4ccccc4CN(C)C)cc23)cn1	-23%	1%
CCN1C(=NCCCOC(C)C)N[C@H](c2ccccc2)[C@H](C(=O)OC)[C@H]1C	0%[8.59 µM]	33%[8.59 µM]
O=C(Cc1ccc(Cl)c(Cl)c1)N1CCCC[C@H]1CN1CCCC1	?	-25%
CCCCCCCCCCCCCC[N+](C)(C)Cc1ccccc1	?	28µM*
CN(C)CC/C=C1\c2ccccc2Sc2ccc(Cl)cc21	11µM*!	28µM*!
CC1=CC[C@@H](C)O[C@@]2(C1)C(=O)Nc1ccccc12	-9%[8.59 µM]	22%[8.59 µM]
CCCCN1CCC(CCC(=O)c2cc(Cl)c(N)cc2OC)CC1	11µM*	28µM*!
CC(C)(C)OC(=O)N1CCC[C@@H]1C(O)(c1ccccc1)c1ccccc1	-13%[8.59 µM]	0%[8.59 µM]
C=C1CN2C(=NC(c3ccccc3)C(C(=O)OC)=C2C)O1 (centres undefined)	0%[8.59 µM]	-4%[8.59 µM]
CC(C)C[C@H](NC(=O)[C@H](CCCCN)NC(=O)CNC(=O)[C@H](CC(C)C)NC(=O)[C@@H](N)C(C)C)C(=O)N[C@@H](CO)C(=O)N[C@@H](CCC(N)=O)C(=O)N[C@@H](CCC(=O)O)C(=O)N[C@@H](CC(C)C)C(=O)N[C@@H](Cc1cnc[nH]1)C(=O)N[C@@H](CCCCN)C(=O)N[C@@H](CC(C)C)C(=O)N[C@@H](CCC(N)=O)C(=O)N[C@H](C(=O)N[C@@H](Cc1ccc(O)cc1)C(=O)N1CCC[C@H]1C(=O)N[C@@H](CCCNC(=N)N)C(=O)N[C@H](C(=O)N[C@@H](CC(N)=O)C(=O)N[C@H](C(=O)NCC(=O)N[C@@H](CO)C(=O)NCC(=O)N[C@H](C(=O)N1CCC[C@H]1C(N)=O)[C@@H](C)O)[C@@H](C)O)[C@@H](C)O)[C@@H](C)O	10%	-3%
C[C@H]1[C@H](N=[N+]=[N-])[C@H](O)CCO[C@@H]1c1ccccc1	13%[8.59 µM]	8%[8.59 µM]
C[C@@]12CC[C@@H]3c4ccc(O)cc4CC[C@H]3[C@H]1CC[C@H]2O	7%[17.8 µM]	-12%[17.8 µM]
COCOCCn1cc(CN2CCS(=O)(=O)N(Cc3ccc(-c4ccccc4)cc3)C(C)C2=O)nn1 (centres undefined)	10%	-7%
CCCCCCN1C[C@H](O)[C@@H](n2cc(-c3ccc(F)cc3)nn2)C[C@H]1c1ccccc1	?	-27%
CC(C)c1ccc2c(N=Nc3ccc(S(N)(=O)=O)cc3)c(O)[nH]c2c1	?	23%
CCC1CN(CCNC(=O)c2ccc(N3CCOCC3)cc2)Cc2cc(OC)ccc2O1 (centres undefined)	-4%	-4%
SMILES	Marburg entry	Lassa entry
COC(=O)c1ccc(CN2CCC3(CCC(CNC(=O)c4ccccc4)O3)CC2)cc1 (centres undefined)	7%	-9%
CC(C)CN(C[C@@H](OP(=O)(O)O)[C@H](Cc1ccccc1)NC(=O)O[C@H]1CCOC1)S(=O)(=O)c1ccc(N)cc1	0%	0%
CN(C)CCOC(c1ccccc1)c1ccccc1 (tested in a mixture with another compound)	-11%	-4%
CO[C@]1(C)C[C@H]2O[C@]1(C)n1c3ccccc3c3c4c(c5c6ccccc6n2c5c31)C(=O)N(C)C4	0%	-5%
CCOc1ccc(N=C(C)Nc2ccc(OCC)cc2)cc1	11µM*	-11%
CN(C)CCOC(c1ccccc1)c1ccccc1	28µM*!	?
CCN1C(=O)NC(CCc2ccccc2)C(C(C)=O)=C1C (centres undefined)	-9%[8.59 µM]	-12%[8.59 µM]
COc1ccc(COC(=O)NN=C2C[C@@H](O)[C@@H](O)[C@@H]3[C@H]4C(=O)N(C[C@@H]5CCCO5)C(=O)[C@@H]4CC[C@H]23)cc1	?	0.6µM*
O=C(Nc1cc(C(=O)Nc2ccc(S(=O)(=O)O)cc2S(=O)(=O)O)cc(C(=O)Nc2ccc(S(=O)(=O)O)cc2S(=O)(=O)O)c1)Nc1cc(C(=O)Nc2ccc(S(=O)(=O)O)cc2S(=O)(=O)O)cc(C(=O)Nc2ccc(S(=O)(=O)O)cc2S(=O)(=O)O)c1	-23%	-5%
C[C@@H]1OC(OC2CC[C@@]3(C)C(CC[C@@]4(C)C3CC=C3C5CC(C)(C)CC[C@]5(C(=O)OC5OCC(O)[C@@H](O)[C@@H]5OC5O[C@@H](C)[C@H](O[C@H]6OC(CO)C(O)C(O)C6O)C(O)C5O)C(O)C[C@@]34C)C2(C)C)C(O)C(O)[C@H]1OC1OCC(O)C(O)[C@H]1O (some centres undefined)	?	11µM*
c1ccc(C[C@@H](c2ccccc2)N2CCCCC2)cc1	?	-7%
C[n+]1cc2c3c(ccc2c2ccc4cc5c(cc4c21)OCO5)OCO3	6.3µM*	20µM*
CC(CN(C)C)CN1c2ccccc2Sc2ccc(C(F)(F)F)cc21 (centres undefined)	10µM*	32µM*
COc1ccc(CCN(C)CCc2ccc(OC)c(OC)c2)cc1OC	-29%	-13%
CN(C)c1nc2cc3c(cc2cc1CN(CC1CCCO1)C(=O)/C=C/c1cccs1)OCO3 (centres undefined)	-17%	7%
c1ccc([C@@H]2CN3CCSC3=N2)cc1	18%[17.8 µM]	-5%[17.8 µM]
O=C(Nc1ccc(Cl)c(Cl)c1)C1CC1	6%	-9%
Cc1ccc(F)cc1S(=O)(=O)NCc1nc(N2CCCC2)c2cccc(C)c2n1	13µM*	-10%
C/C=C(\C)C(=O)NCCN1Cc2ccccc2OC(c2ccccc2OC)C1 (centres undefined)	?	-12%
CC1CC[C@@]2(OC1)OC1C(O)C3C4CC[C@H]5CC(O[C@@H]6O[C@@H](CO)[C@H](OC7OC(CO)C(O)C(OC8OCC(O)C(O)[C@H]8O)[C@@H]7O[C@@H]7OC(CO)[C@H](O)[C@@H](O[C@@H]8OC(CO)C(O)C(O)C8O)C7O)C(O)C6O)C(O)C[C@]5(C)C4CC[C@]3(C)C1C2C (some centres undefined)	?	14µM*
CCn1c(-c2ccccc2F)nc2cc(NC(C)=O)cc(C(=O)N3CCC[C@H]3C(=O)OC)c21	4%	1%
C(#C[C@@H]1C=C[C@H]2OC(c3ccccc3)OC[C@H]2O1)c1ccccc1 (some centres undefined)	15%[8.59 µM]	2%[8.59 µM]
C=C1C(O)C2OC3(CCC(/C=C/C(C)C4CC(C)=CC5(OC(CC(C)(O)C(=O)O)CCC5O)O4)O3)CCC2OC1C(O)CC(C)C1OC2(CCCCO2)CCC1C (centres undefined)	0.15µM*	?
CCN(CC)CCCCCCCCOC(=O)c1cc(OC)c(OC)c(OC)c1	13µM*	25µM*
CC(C)NC[C@@H](O)COc1ccc(CC(N)=O)cc1	-24%	1%
COc1ccc(CNC(=O)/C=C\c2ccc3[nH]cc(CCN(C)C)c3c2)cc1	22µM*	-23%

Bioassay records: PubChem, National Center for Advancing Translational Sciences (NCATS)
